From PubChem BioAssay come the findings set out here.

The source made the active and inactive calls. The rule behind the calls is not given here.

Assay [1] can be described thus: kinase inhibitors against Plasmodium liver-stage infection, cell-based, known kinase inhibitor set, luminescence, hepatoma host viability (AID 624392).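 Note: infected cells incubated roughly two days before readout.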 The conditions noted are these: Plasmodium liver stage in hepatoma cells, luciferase luminescence, concentration not given here; liver cell % of control: measured here: host liver cell viability; parasite % of control: stronger effect = lower value.

Assay [2] in a line: modulators of glucocorticoid suppression of NF-kB, cell-based, luciferase, IL-1B stimulus, dexamethasone (AID 624486).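 For percent of negative control (+Dex): 100% = mean signal of vehicle control wells on the plate.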 The settings on record: NF-kB luciferase reporter, IL-1B + dexamethasone, luminescence; percent of negative control (+Dex): actives lie on both sides, concentration not given here; z-score: measured here: IL-1B alone, no Dex. On the technique in general: In a reporter assay the amount or activity of a reporter protein is the signal.

In assay [3] the target is Cellular tumor antigen p53 (Homo sapiens) (UniProt P04637). Nature of the assay: kinase inhibitors altering GFP-p53 stability in HPV16-positive cells, imaging, known kinase inhibitor set, EGFP/DsRed ratio (AID 1053116).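 Note: cells exposed to compounds for 24 h at 37 °C before reading.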 The settings on record: stronger effect = higher value; EGFP object count: measured here: GFP-p53 positive objects count.
Cellular tumor antigen p53 (Homo sapiens), sequence (P04637 whole entry, looked up): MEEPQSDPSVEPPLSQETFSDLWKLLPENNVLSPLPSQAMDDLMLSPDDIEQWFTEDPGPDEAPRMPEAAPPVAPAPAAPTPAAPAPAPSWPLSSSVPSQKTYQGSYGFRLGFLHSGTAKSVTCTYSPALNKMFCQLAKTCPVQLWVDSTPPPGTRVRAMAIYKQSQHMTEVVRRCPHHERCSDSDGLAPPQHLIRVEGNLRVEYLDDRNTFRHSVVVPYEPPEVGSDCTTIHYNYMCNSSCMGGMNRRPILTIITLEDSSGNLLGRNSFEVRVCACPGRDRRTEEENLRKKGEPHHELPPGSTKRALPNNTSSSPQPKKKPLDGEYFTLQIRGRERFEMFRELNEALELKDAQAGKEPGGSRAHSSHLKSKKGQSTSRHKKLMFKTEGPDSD
Assay [4] in a line: IRF3 reporter activation in THP-1 macrophages, cell-based, PMA-stimulated THP-1, luminescence (AID 1053176). The conditions noted are these: PMA-differentiated THP-1, IRF3 reporter luminescence; stronger effect = higher value.

Take `COc1cc[nH]c1C=C1C(=O)Nc2ccc(F)c(C#CC(O)C(N)C(C)O)c21` (stereo not given): in assay [1], the liver cell % of control amounted to 76.5% and the parasite % of control was 46.6% (inactive). Further, in assay [2], the percent of negative control (+Dex) was 135% (inactive) and the z-score came to 0.23. In assay [3], the EGFP object count amounted to 250 and the EGFP/DsRed ratio is 1.32 (inactive). The fraction signal in assay [4] was 0.0035 (inactive).
With `Cn1c(=O)c(Oc2ccc(F)cc2F)cc2cnc(NCC(C)(C)O)nc21`, in assay [1], the liver cell % of control worked out at 102% and the parasite % of control is 62.1% (inactive). For the same molecule, in assay [2], the percent of negative control (+Dex) is 101% (inactive) and the z-score was -0.01. Also, in assay [3], the EGFP object count was determined as 4 and the EGFP/DsRed ratio was 0.146 (inactive). Also, the fraction signal in assay [4] was -0.001 (inactive).
Regarding `O=C1NC(=NC2CC2c2ccccc2)SC1=Cc1ccc2ncccc2c1` (stereo not given), in assay [1], the liver cell % of control was found to be 193% and the parasite % of control was 10.6% (inactive). In addition, in assay [2], the percent of negative control (+Dex) was 64% (active) and the z-score is -4.3. In assay [3], the EGFP object count turned out to be 3 and the EGFP/DsRed ratio was 0.221 (inactive). In assay [4], the fraction signal is -0.0115 (inactive).
`CON=C1NC(=O)C(=Cc2ccc3ncccc3c2)S1`: in assay [1], the liver cell % of control turned out to be 89.4% and the parasite % of control is 71.6% (inactive). Also, in assay [2], the percent of negative control (+Dex) was 113% (inactive) and the z-score turned out to be 2.23. Moreover, in assay [3], the EGFP object count was 3.5 and the EGFP/DsRed ratio was 0.0939 (inactive). For the same molecule, in assay [4], the fraction signal is -0.005 (inactive).
On to `N#Cc1c(C(=O)c2ccccc2)cnn1-c1ccccc1`, for which, in assay [1], the liver cell % of control was determined as 104% and the parasite % of control was 56.2% (inactive). Further, in assay [2], the percent of negative control (+Dex) is 106% (inactive) and the z-score turned out to be 1.11. Also, in assay [3], the EGFP object count was found to be 7 and the EGFP/DsRed ratio is 0.125 (inactive). The fraction signal in assay [4] is -0.007 (inactive).
As for `Nc1c(C(=O)c2cccc(OCCN3CCOCC3)c2)cnn1-c1ccc(F)cc1`, in assay [1], the liver cell % of control worked out at 121% and the parasite % of control was 47.9% (inactive). In assay [2], the percent of negative control (+Dex) is 100% (inactive) and the z-score was found to be 0.485. Moreover, in assay [3], the EGFP object count turned out to be 4 and the EGFP/DsRed ratio was 0.127 (inactive). Moreover, in assay [4], the fraction signal is -0.009 (inactive).
For `Cc1c(C2=C(c3cn(C)c4ccccc34)C(=O)NC2=O)c2ccccc2n1C`, in assay [1], the liver cell % of control came to 103% and the parasite % of control was 53.6% (inactive). Besides, in assay [2], the percent of negative control (+Dex) is 102% (inactive) and the z-score was -0.055. In assay [3], the EGFP object count worked out at 9 and the EGFP/DsRed ratio is 0.392 (inactive). In assay [4], the fraction signal was 0.0015 (inactive).
As for `Cn1cc(C2=C(c3cn(CCCCCSC(=N)N)c4ccccc34)C(=O)NC2=O)c2ccccc21`, in assay [1], the liver cell % of control amounted to 88.1% and the parasite % of control was 29.3% (inactive). Also, in assay [2], the percent of negative control (+Dex) is 99.5% (inactive) and the z-score amounted to 1.02. Moreover, in assay [3], the EGFP object count was 24.5 and the EGFP/DsRed ratio is 0.037 (inactive). The fraction signal in assay [4] is -0.007 (inactive).
`Cn1cc(C2=C(c3c4n(c5ccccc35)CCNC4)C(=O)NC2=O)c2ccccc21`: in assay [1], the liver cell % of control turned out to be 79.3% and the parasite % of control is 40.6% (inactive). Also, in assay [2], the percent of negative control (+Dex) is 97.5% (inactive) and the z-score is -0.32. For the same molecule, in assay [3], the EGFP object count stood at 25 and the EGFP/DsRed ratio is 0.0526 (inactive). In assay [4], the fraction signal was -0.007 (inactive).
As to `Cn1cc(C2=C(n3ccc4ccccc43)C(=O)NC2=O)c2ccccc21`, in assay [1], the liver cell % of control amounted to 130% and the parasite % of control is 37.7% (inactive). For the same molecule, in assay [2], the percent of negative control (+Dex) was 95.5% (inactive) and the z-score worked out at 0.125. In addition, in assay [3], the EGFP object count was 4 and the EGFP/DsRed ratio is 0.178 (inactive). Besides, in assay [4], the fraction signal was -0.0025 (inactive).
